Pf growth 96h = Primary qHTS for delayed death inhibitors of the malarial parasite plastid, 96 hour incubation; P. falciparum luciferase reporter growth, 96 h; Potency, µM (highest dose often 28.7 µM), inactives show at the top dose activity change, negative = inhibition, actives largely listed as inhibitors; 6.9% of 320,000 active; note: potency is the fitted concentration of half-maximal effect
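Readout is luminescence from an integrated firefly luciferase in P. falciparum. Red cells, 2% hematocrit and 0.05% parasitemia final, were cultured with compound through two parasite generations (96 hours) at 37 C, 5% CO2.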
Giardia FBPA inh = qHTS Assay for Inhibitors of Fructose-1,6-bisphosphate Aldolase from Giardia Lamblia. purified Giardia FBPA. Potency, µM (doses to about 59.6 µM), inactives show top-dose activity, negative = inhibition, most hits filed as inhibitors. 0.71% of 290,000 active; note: potency is the fitted concentration of half-maximal effect; nearly all actives have a fitted effect of over 55% in size
Target sequence (A8B2U2 whole entry, looked up): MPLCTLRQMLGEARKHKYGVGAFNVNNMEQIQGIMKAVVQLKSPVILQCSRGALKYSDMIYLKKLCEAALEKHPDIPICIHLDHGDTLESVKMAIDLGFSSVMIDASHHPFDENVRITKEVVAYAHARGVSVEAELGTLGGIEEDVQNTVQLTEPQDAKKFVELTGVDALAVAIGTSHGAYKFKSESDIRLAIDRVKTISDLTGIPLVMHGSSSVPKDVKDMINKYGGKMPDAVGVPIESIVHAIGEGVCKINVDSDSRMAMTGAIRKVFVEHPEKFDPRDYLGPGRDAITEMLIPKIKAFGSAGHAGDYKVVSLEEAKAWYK
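40 nM FBPA preincubated 10 min at RT with compound (up to 57.5 uM final), then substrate plus GAPDH/TPI/NAD/arsenate coupling and diaphorase/resazurin added. Fluorescence read after 20 min at RT, 525/598 nm.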
Sm TGR block = qHTS Assay for the Inhibitors of Schistosoma Mansoni Peroxiredoxins. Schistosoma mansoni thioredoxin glutathione reductase (TGR), Q962Y6. purified TGR, DTNB reduction, TNB absorbance 405 nm. Potency, µM (series often up to 114 µM), inactives show at the top dose activity change, negative = inhibition, hits mostly inhibitors. 3% of 360,000 active. AID 485364, 2010; note: potency is the fitted concentration of half-maximal effect; nearly all actives have a fitted effect of over 60% in size
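First, TGR (20 nM dispensed) and NADPH were mixed with compound. Second, a 15 min room-temperature incubation followed. Third, further NADPH and then DTNB were added to start the reaction. Finally, TNB absorbance was monitored kinetically.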
Pf growth 48h = Primary qHTS for delayed death inhibitors of the malarial parasite plastid, 48 hour incubation; P. falciparum luciferase growth in erythrocytes, 48 h; Potency, µM (highest dose often 28.7 µM), for inactives: at the top dose activity change, negative = inhibition, hits mostly inhibitors; 5.9% of 310,000 active; AID 504832, 2011; note: potency is the fitted concentration of half-maximal effect
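Cell-based growth assay: transgenic P. falciparum expressing firefly luciferase, cultured in red cells within RPMI 1640 containing 0.5% w/v Albumax, 24 mM bicarbonate and gentamycin. A drop in luciferase activity indicates inhibition.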
HCMV antiviral = qHTS Assay for inhibitors of the human cytomegalovirus (HCMV). HFF cells, HCMV-luciferase reporter, 72 h; hits give low values. 4.5% of 410,000 active. activity change, negative = inhibition, % at 57.5 µM; in the data active = activity change below about -60%; inconclusive = no clear call, values can overlap the other calls; inactive = above about -39%
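Cell-based, HFFs, 1000 cells/well, 16 h 37C; cpds in DMSO + HCMV-luc, MOI 1 PFU/cell; 72 h 37C; OneGlo luminescence after 5 min RT; norm. to buffer vs Salinomycin 10uM.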
Active calls of the source: *; ? = inconclusive; / = no result shown; [ ] = remark or other dose. A selection: hits, their analogues and other compounds. The true share with any hit is near 14%. Unless noted, calls come from the whole dose curve; as a rule, active = well fitted curve in the direction sought with a large enough effect; inconclusive = small, poorly fitted or top-dose-only effect, or another doubt; inactive = no such curve, though single readings can be large; an effect the other way counts as inactive or inconclusive. % is set by controls: 0 for no effect and ±100 for the full control effect.

SMILES | Pf growth 96h | Giardia FBPA inh | Sm TGR block | Pf growth 48h | HCMV antiviral
Cc1nc2ccc(C(=O)N3CCN(c4ccccn4)CC3)cc2s1 | 0%[5.75 µM] | 6% | 18% | 0% | -93*
CCOC(=O)c1c(C)cc(C)n2c1nc1ccccc12 | 12µM* | 6% | 6% | ? | 13
COc1ccc(/C(N)=N/OC(=O)C2CCCCC2)cc1 | 200% | / | 89µM* | 186% | 25
CN(C(=O)CN1CCN(c2cnn(-c3ccccc3)c(=O)c2Cl)CC1)C1CCS(=O)(=O)C1 (centres undefined) | ? | / | -13% | ? | -18
CCn1c(SCC(=O)Nc2ccc3c(c2)OCCO3)nnc1-c1ccccn1 | 2.1µM* | -13% | -25% | 0% | 21
O=C1C=C(OCCF)CC(c2cccc([N+](=O)[O-])c2)O1 (centres undefined) | / | / | / | / | -4
CN(C)CCCn1c(N)c(S(=O)(=O)c2ccccc2)c2nc3ccccc3nc21 | -28% | 1% | 2% | -17% | /
CC(=O)OC1C=C[C@]2(C)C(CC(OC(C)=O)[C@@]3(C)C4=CC(=O)OC(c5ccoc5)[C@]4(C)CCC23)C1(C)C (some centres undefined) | / | 3% | / | / | /
Cc1ccc(C(=O)NCC2CCCN2S(=O)(=O)c2ccc(C)cc2)cc1 (centres undefined) | 10µM* | / | -1% | ? | -6
O=C(Cc1cccc(NC(=O)C2CCCN(C(=O)C3CCCCC3)C2)c1)Nc1cccc(C(=O)N2CCCC2)c1 (centres undefined) | ? | / | 1% | 4.1µM* | -17
COc1cc(C(=O)NCc2nnc(SCC(=O)N3CCCC3)o2)cc(OC)c1OC | -5% | / | 3% | 24% | -33
COc1ccccc1-[n+]1c(C)cc(/C=C2\Sc3ccccc3N2C)cc1C | 0.59µM* | -13% | 12% | 0.93µM* | -80*
NC(=O)c1c(N)sc2c1CCCC2 | 35% | ? | 13µM* | -14% | 58
COc1ccc(C2=Nn3c(nnc3-c3ccccc3F)SC2)cc1OC1CCCC1 | / | / | / | / | -75*
COC(=O)N1CCC[C@@]2(CCN(c3ccccn3)C2)C1 | / | -5% | / | / | /
Cn1c(SCc2ccc(C(=O)Nc3nccs3)cc2)nnc1-c1ccccc1 | / | -4% | 4% | 2.3µM* | 9
CN(CCC1CCOCC1)C(=O)CC1C(=O)NCCN1C/C=C/c1ccccc1 (centres undefined) | 40% | 1% | 2% | -2% | -20
O=[N+]([O-])c1ccc(C=Nc2ccccc2)cc1 | / | / | / | / | 7
O=C1[C@H]2[C@@H](c3ccc(F)cc3)N3C(=O)N(c4cccc(Cl)c4)C(=O)[C@@]3(Cc3ccccc3)[C@H]2C(=O)N1C1CCCCC1 | 12µM* | / | -8% | 2.6µM* | -5
Cc1nc(S(=O)(=O)NC2CCCCC2)c(C#N)c(C)c1Cl | 6% | 6% | -17% | -17% | ?
O=C(NCCCc1ccccc1)c1cc(COc2ccc(F)cc2Cl)on1 | -13% | -6% | 1% | 14% | -19
CC(C)NCC(O)(c1ccc(Cl)cc1)c1ccc(Cl)cc1 | 1.5µM* | 6% | -2% | 12µM* | ?
CCCCc1cc(=O)oc2cc(OCC(=O)NCc3ccccn3)ccc12 | -5% | 10% | -4% | 6% | -21
CC(=O)N1CCc2cc(S(=O)(=O)NC(Cc3ccccc3)C(=O)Nc3cccc(C)c3)ccc21 (centres undefined) | / | / | -10% | / | -33
CC1(c2ccc3c(c2)OCO3)NC(=O)N(CC(=O)Nc2ccccc2[N+](=O)[O-])C1=O (centres undefined) | 10% | / | 2% | ? | -13
SMILES | Pf growth 96h | Giardia FBPA inh | Sm TGR block | Pf growth 48h | HCMV antiviral
Cc1cc(C)n(-c2ncc3c(n2)N(CCO)CCOC3=O)n1 | ? | ? | 4% | 2% | 13
Cc1ccc(NC(=O)ON=C2CCCC2)cc1 | 20% | 3% | 5% | 4.7µM* | -6
CCOC(=O)N/N=C1/C[C@@H](O)[C@@H](O)[C@@H]2[C@@H]3C(=O)N(Cc4ccccc4)C(=O)[C@H]3CC[C@H]12 | / | -1%[12.9 µM] | / | / | /
Cc1nc(-c2ccc(C)c(S(=O)(=O)N3CCC(C(=O)NCc4ccc(Cl)cc4)CC3)c2)no1 | / | / | -1% | / | 4
CC(=O)Nc1ccc(-c2csc(NCc3ccccc3)n2)cc1 | -19% | -7% | / | 6% | 84
CO[C@H]1C[C@@H]2CC[C@@H](C)[C@@](O)(O2)C(=O)C(=O)N2CCCC[C@H]2C(=O)O[C@H]([C@H](C)C[C@@H]2CC[C@@H](O)[C@H](OC)C2)CC(=O)[C@H](C)C=C(C)[C@@H](O)[C@@H](OC)C(=O)[C@H](C)C[C@H](C)C=CC=CC=C1C | 0.93µM* | -16% | 14µM* | 5.2µM* | /
CCOc1ccc(S(=O)(=O)NCC(c2ccco2)S(=O)(=O)c2ccc(C)cc2)cc1 (centres undefined) | / | / | 0.32µM* | / | -20
O=C(c1ccccn1)N1CCN(S(=O)(=O)c2ccccc2)CC1 | 3% | 5% | 1% | -3% | -94*
CCC(=O)Nc1cccc(-c2cn3ccccc3n2)c1 | 12µM* | -6% | -7% | 146% | 27
O=C(CCCN1C(=O)/C(=C/c2ccccc2)SC1=S)Nc1cccc(O)c1 | -29% | -7% | -16% | ? | -97*
COc1ccccc1CNC(=O)C1CCN(C2=NS(=O)(=O)C(c3ccc(C)c(C)c3)=C2C)CC1 | / | / | 1% | / | -64*
Oc1ccc(Cl)cc1CNc1cnc2ccccc2c1 | 2.6µM* | -6% | -33% | -22% | 22
Cn1c2ccccc2c2ccc3c(c21)C(=O)C=CC3=O | / | / | / | / | 26
CCOC(=O)c1ccc(CN(Cc2ccc(F)cc2)S(=O)(=O)c2ccc(F)c(C(=O)Nc3c(C)cccc3C)c2)cc1 | / | / | 11% | / | ?
Cc1ccc(-c2csc(NCCn3c(-c4ccncc4)nc4ccccc43)n2)cc1 | 0% | 6% | 4% | -4% | 17
COc1ccc(C(C)=O)cc1CN(C)C | 20% | -16% | 5µM* | 19% | -18
COc1cc(CNC(C)(C)CO)ccc1OCC(=O)NC(C)(C)C | 7% | 2% | -1% | -2% | 4
COc1ccc(S(=O)(=O)NCCc2sc3nc(-c4ccc(C)cc4)nn3c2C)cc1F | / | / | 24% | / | -74*

High-throughput results as filed in PubChem BioAssay.
